Structures are written as SMILES. The whole screen tested about 97,000 compounds, of which about 140 (0.14%) were called active.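 The calls were made as follows: active = inhibition above the screen-wide mean inhibition plus 3 SD (cut at about 15% in these data); inactive = the rest.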 The sample as a whole holds a higher share of actives than the screen did.

As usually defined, the inhibition is the relative decrease from the control value, in per cent.

This test deals with Ephrin type-B receptor 4 (Homo sapiens) (UniProt P54760). The test is described as follows: EphB4-ephrin-B2 interaction antagonists, primary screen, biochemical, TNYL-RAW peptide probe, fluorescence polarization (AID 720).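 Also: 0% = DMSO wells and 100% = excess unlabeled TNYL-RAW peptide.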 Conditions: EphB4 LBD / TNYL-RAW-Alexa532 peptide, at 7 µM, stronger effect = higher value.
Sequence of Ephrin type-B receptor 4 (Homo sapiens) (P54760 whole entry, looked up, the tested form may be a part): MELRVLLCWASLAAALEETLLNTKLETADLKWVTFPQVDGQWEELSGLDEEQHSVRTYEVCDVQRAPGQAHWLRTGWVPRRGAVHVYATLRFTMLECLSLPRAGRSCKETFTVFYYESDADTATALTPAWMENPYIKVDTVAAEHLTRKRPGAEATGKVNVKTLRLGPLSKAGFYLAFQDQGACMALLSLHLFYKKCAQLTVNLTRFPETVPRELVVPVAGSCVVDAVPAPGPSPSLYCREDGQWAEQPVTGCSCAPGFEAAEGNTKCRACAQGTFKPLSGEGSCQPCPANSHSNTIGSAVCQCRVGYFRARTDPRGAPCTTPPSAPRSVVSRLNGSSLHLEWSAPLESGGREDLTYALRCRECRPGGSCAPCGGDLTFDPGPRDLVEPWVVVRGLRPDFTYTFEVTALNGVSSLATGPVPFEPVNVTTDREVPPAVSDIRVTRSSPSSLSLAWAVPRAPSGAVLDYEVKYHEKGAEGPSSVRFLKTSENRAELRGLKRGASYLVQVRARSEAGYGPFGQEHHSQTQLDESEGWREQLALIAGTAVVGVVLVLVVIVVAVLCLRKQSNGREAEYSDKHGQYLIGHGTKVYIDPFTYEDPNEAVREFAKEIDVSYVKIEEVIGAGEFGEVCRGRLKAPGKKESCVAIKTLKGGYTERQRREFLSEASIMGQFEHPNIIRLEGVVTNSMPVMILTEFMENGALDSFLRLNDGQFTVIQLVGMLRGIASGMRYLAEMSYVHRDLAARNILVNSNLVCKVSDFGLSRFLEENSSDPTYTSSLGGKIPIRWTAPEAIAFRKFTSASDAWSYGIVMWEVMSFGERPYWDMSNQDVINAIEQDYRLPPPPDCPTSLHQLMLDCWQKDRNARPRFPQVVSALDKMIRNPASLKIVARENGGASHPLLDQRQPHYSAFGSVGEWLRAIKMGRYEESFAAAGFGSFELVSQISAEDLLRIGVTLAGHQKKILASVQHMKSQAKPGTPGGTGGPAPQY
In the case of `CCc1cccc2c(C#N)cn(CC(=O)N3CCOCC3)c12`, the inhibition is 21.5% (active).
The result for `CCC(=O)CC(c1ccc([N+](=O)[O-])cc1)c1c(O)c2ccccc2oc1=O` (stereo not given) reads 0.56% (inactive).
The result for `CC(=O)Nc1ccccc1C(=O)OCC(=O)c1cccc2ccccc12` reads -0.92% (inactive).
The result for `OC(Cn1c2ccccc2c2ccccc21)C[n+]1ccccc1` (stereo not given) reads -2.91% (inactive).
For the compound `CC(=O)c1ccc(OC(NC(=O)Cc2ccccc2)C(Cl)(Cl)Cl)cc1` (stereo not given), the inhibition is 0.16% (inactive).
